# Measurements published in PubChem BioAssay.
# For some of these results: Potency and affinity values are given separately. Some of the results follow. Activity calls are given as the source filed them. Unless noted, no rule for the calls is given here.
# Legend:
# [1] = target: Ras-related C3 botulinum toxin substrate 1 (Homo sapiens) (UniProt P63000); experiment: wildtype Rac1 GTP binding inhibitors, dose response, biochemical, multiplex bead flow cytometry (AID 1340;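 active = dose curve with midpoint inside tested range, moderate steepness, plateau gap beyond fit error, low compound glow and bead-link interference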); settings: GST-Rac1 beads, Bodipy-FL-GTP binding; at 100 µM (top of the series) unless noted
# [2] = target: Regulator of G-protein signaling 4 (Homo sapiens) + Guanine nucleotide-binding protein G(o) subunit alpha (Homo sapiens) (UniProt P49798+P09471); experiment: modulators of RGS–Galpha-o binding, primary screen, biochemical, multiplexed beads, flow cytometry, RGS4/7/8/16/19 (AID 1504); settings: multiplexed bead flow cytometry, at 10 µM;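 also: fluorescently labeled Galpha-o bound to GDP with aluminium fluoride binding biotinylated RGS beads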
# [3] = target: GTPase HRas (Homo sapiens) (UniProt P01112); experiment: activated Ras mutant GTP binding inhibitors, dose response, biochemical, multiplex bead flow cytometry (AID 1341;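 active = dose-response curve with midpoint inside the tested range, moderate steepness, significant amplitude and little compound fluorescence or bead-attachment interference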;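 also: GST-tagged constitutively activated Ras mutant immobilized on beads and multiplexed with other GTPases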)
# [4] = LAP4-GFP expression modulators in yeast, confirmation, cell-based, second cherry pick, flow cytometry (AID 2621;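 active = GFP signal as percent of the solvent control above about 150%, meaning raised reporter expression, limit read from the data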;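 also: ratio of well median GFP fluorescence to plate DMSO mean so 100% = DMSO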); settings: S. cerevisiae LAP4-GFP strain, 3 h, at 10 µM, stronger effect = higher value
# [5] = modulators of MEP2-GFP levels in yeast, confirmation, S. cerevisiae, flow cytometry GFP, second cherry picks (AID 2622;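 active = GFP signal above 150% of the solvent control wells, that is a rise of more than half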;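 also: median channel GFP fluorescence of all gated yeast cells per well; ratio of median GFP to plate DMSO average so 100% = DMSO level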); settings: S. cerevisiae MEP2-GFP strain, 3 h, at 10 µM, stronger effect = higher value
# [6] = RPL19A-GFP modulators in TOR pathway yeast, confirmation, cell-based, S. cerevisiae, flow cytometry, second cherry pick (AID 2623;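 active = under 65% GFP response relative to DMSO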;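 also: median GFP channel fluorescence per well over the all cells gate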); settings: S. cerevisiae RPL19A-GFP strain, 3 h, at 10 µM, stronger effect = lower value, 100% means same as DMSO wells
# [7] = modulators of CIT2-GFP expression in yeast, confirmation, flow cytometry, second cherry pick, single plex (AID 2624;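 active = GFP response vs DMSO above about 150%, limit read from the data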;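 also: median green fluorescence per well over all gated yeast cells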); settings: S. cerevisiae CIT2-GFP strain, 3 h, at 10 µM, stronger effect = higher value, DMSO control wells read 100%
# [8] = AGP1-GFP expression modulators, hit retest, confirmation, cell-based, flow cytometry, S. cerevisiae, cherry pick set 2 (AID 2643;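 active = over 150 percent of DMSO response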;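 also: median GFP channel fluorescence over all cells without mother daughter split; sample median GFP divided by mean DMSO control so 100% equals DMSO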); settings: S. cerevisiae AGP1-GFP strain, 3 h, at 10 µM, stronger effect = higher value
# [9] = AGP1-GFP expression modulators, hit retest, confirmation, cell-based, flow cytometry, S. cerevisiae, cherry picks (AID 2273;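 active = GFP response above 150% of the DMSO level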;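 also: median GFP channel fluorescence over the whole cell population gate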); settings: S. cerevisiae AGP1-GFP strain, 3 h, at 10 µM
# [10] = target: Integrin beta-1 (Homo sapiens) + Integrin alpha-4 (Homo sapiens) (UniProt P13612+P05556); experiment: inhibition of HUTS-21 binding to VLA-4, pilot screen, VLA-4 allosteric modulator project, U937 cells, HUTS-21 mAb, flow cytometry, validation set (AID 2674;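 active = inhibition above 50%, about 3 SD of the validation set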;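 also: antibody binding induced by the VLA-4 ligand LDV present at three times its Kd; 0% = LDV ligand with antibody and no compound and 100% = antibody without LDV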); settings: HUTS-21 LIBS mAb binding, at 6.7 µM, stronger effect = higher value, binding induced by LDV ligand
# [11] = superoxide lowering in aged yeast cells, pilot screen, validation compound set (AID 2706;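 active = superoxide response below 65% of plate, a cut near 3 SD across the whole screen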;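 also: yeast exposed to compound for one week at 30 degrees C before staining; 100% = mean of all compound wells on the same plate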); settings: S. cerevisiae aging, superoxide DHE fluorescence; at 10 µM; stronger effect = lower value
# [12] = target: Beta-adrenergic receptor kinase 1 (Homo sapiens) (UniProt P25098); experiment: GRK2 binders displacing RNA aptamer, biochemical, validation, human GRK2, bead flow cytometry (AID 488806;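 active = aptamer binding inhibition above 30%, about 3 SD of noise from non-fluorescent compounds; inactive = inhibition at or below 30%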); settings: bead-bound GRK2, FAM-aptamer displacement, at 10 µM, stronger effect = higher value
# [13] = target: Beta-2 adrenergic receptor (Homo sapiens) (UniProt P07550); experiment: beta2AR agonists driving receptor internalization, pilot screen, cell-based, FAP fluorogen, flow cytometry, validation set (AID 504459;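 active = percent response above 42, roughly 3 SD of non-fluorescent test compounds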;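 also: agonist-driven loss of surface beta2AR via internalization measured by FAP dye flow cytometry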); settings: Am2.2-beta2AR cells, FAP surface receptor flow cytometry; at 10 µM; stronger effect = higher value
# [14] = target: AP-2 complex subunit beta (Homo sapiens) (UniProt P63010); experiment: inhibitors of arrestin peptide binding to AP2, pilot screen, biochemical, validation set, GST-AP2 beads, flow cytometry (AID 504541;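 active = inhibition above 54%, about 3 SD of non-fluorescent compounds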;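 also: AP2 carries R879A mutation and is captured from E. coli lysate; bead-bound FITC arrestin peptide fluorescence measuring arrestin peptide binding to AP2; 0% = DMSO wells and 100% = excess unlabeled arrestin peptide control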); settings: FITC arrestin peptide, at 10 µM, stronger effect = higher value, AP2 beta2 appendage fragment, R879A mutant
# [15] = yeast V-ATPase proton transport modulators, S. cerevisiae, pHLuorin, HTS validation (AID 504600; in the data active = response above about 15%;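 also: plate controls were DMSO for no effect and reference compound for full effect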); settings: S. cerevisiae pHLuorin cytosolic pH, at 10 µM, stronger effect = higher value
# [16] = test system: anti-desmoglein-3 scFv antibody binding to human DSG3; experiment: inhibitors of anti-DSG3 scFv binding to DSG3, pilot screen, biochemical, validation compound set, bead-based, flow cytometry (AID 588368;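 active = binding below the plate cutoff, the plate median minus 3 SD, with a reading above zero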;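 also: signal is the median channel fluorescence of bead-bound GFP antibody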); settings: Protein G beads, DSG3-Fc, scFv-GFP binding, at 10 µM, stronger effect = lower value
# [17] = inhibitors of fungal efflux pumps CDR1, CDR2, MDR1, pilot screen, validation compound set, multiplex, phenotypic (AID 588506;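 active = efflux inhibition above 0.42, the validation set average plus 4 SD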;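 also: Nile Red retained in cells so higher fluorescence means more efflux inhibition; 0 = negative control wells and 1 = enniatin B 25 µM full block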); settings: S. cerevisiae pump-expressing triplex, Nile Red efflux flow cytometry; at 10 µM; stronger effect = higher value; the pumps come from Candida albicans
# [18] = target: ATP-binding cassette sub-family B member 6 (Homo sapiens) (UniProt Q9NP58); experiment: ABCB6 transporter inhibitors, pilot screen, K562-ABCB6 cells, flow cytometry, validation set (AID 588550;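 active = inhibition above the screen-wide mean plus 3 SD, about 51%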;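 also: 0% = DMSO wells and 100% = benzethonium chloride 70 µM positive control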); settings: K562-ABCB6 porphyrin accumulation, 1 h, at 10 µM, stronger effect = higher value
# [19] = promoters of myeloid differentiation in arrested cells, primary screen, cell-based, GFP/MAC1 double positive, flow cytometry, validation set (AID 588685;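 active = differentiation response of at least 50%, scaled between solvent and reference control, from cells with both markers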;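 also: compound exposure lasts four days before antibody staining and flow analysis; 0% = DMSO wells and 100% = 5 µM fulvestrant positive control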); settings: ER-HoxA9 marrow cells, stronger effect = higher value, normalized: vehicle 0, fulvestrant 100
# Sequence of Regulator of G-protein signaling 4 (Homo sapiens) + Guanine nucleotide-binding protein G(o) subunit alpha (Homo sapiens) (P09471 whole entry, looked up): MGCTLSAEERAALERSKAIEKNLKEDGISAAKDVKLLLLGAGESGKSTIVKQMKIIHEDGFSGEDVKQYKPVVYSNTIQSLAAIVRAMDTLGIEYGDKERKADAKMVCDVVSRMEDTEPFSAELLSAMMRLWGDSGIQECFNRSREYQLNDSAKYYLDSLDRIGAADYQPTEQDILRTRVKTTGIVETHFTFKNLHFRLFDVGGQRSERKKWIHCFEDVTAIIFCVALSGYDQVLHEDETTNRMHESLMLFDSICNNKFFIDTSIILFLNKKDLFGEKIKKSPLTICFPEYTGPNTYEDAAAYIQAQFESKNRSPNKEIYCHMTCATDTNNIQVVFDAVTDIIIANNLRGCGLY
# Sequence of Regulator of G-protein signaling 4 (Homo sapiens) + Guanine nucleotide-binding protein G(o) subunit alpha (Homo sapiens) (P49798 whole entry, looked up): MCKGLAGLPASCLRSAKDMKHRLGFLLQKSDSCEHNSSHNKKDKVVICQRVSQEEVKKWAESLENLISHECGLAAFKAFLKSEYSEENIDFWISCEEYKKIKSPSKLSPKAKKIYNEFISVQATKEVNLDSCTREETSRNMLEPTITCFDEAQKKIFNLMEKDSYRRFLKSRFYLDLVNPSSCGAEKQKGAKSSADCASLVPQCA
# Sequence of ATP-binding cassette sub-family B member 6 (Homo sapiens) (Q9NP58 whole entry, looked up): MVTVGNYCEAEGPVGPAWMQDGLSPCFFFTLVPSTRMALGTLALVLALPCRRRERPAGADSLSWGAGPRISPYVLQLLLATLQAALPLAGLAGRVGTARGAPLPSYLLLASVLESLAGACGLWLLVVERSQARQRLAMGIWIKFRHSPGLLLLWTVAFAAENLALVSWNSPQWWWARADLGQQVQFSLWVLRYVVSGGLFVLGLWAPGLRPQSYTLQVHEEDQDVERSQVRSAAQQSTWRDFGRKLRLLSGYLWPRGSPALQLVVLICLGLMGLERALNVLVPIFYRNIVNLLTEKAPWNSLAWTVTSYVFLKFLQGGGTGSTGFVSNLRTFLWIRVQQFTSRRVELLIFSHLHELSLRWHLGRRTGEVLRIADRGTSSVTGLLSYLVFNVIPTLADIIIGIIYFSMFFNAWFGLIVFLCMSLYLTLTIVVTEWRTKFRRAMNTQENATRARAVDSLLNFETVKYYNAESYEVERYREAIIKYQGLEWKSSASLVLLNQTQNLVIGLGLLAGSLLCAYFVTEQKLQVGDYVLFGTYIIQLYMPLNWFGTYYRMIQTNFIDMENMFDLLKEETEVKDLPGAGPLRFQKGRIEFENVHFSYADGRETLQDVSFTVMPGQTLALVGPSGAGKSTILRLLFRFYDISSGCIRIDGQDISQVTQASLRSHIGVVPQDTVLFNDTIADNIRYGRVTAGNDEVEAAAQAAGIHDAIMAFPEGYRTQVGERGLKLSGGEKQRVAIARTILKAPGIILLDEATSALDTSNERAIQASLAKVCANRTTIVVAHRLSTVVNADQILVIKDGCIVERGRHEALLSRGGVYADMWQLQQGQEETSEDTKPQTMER
# Sequence of AP-2 complex subunit beta (Homo sapiens) (P63010 whole entry, looked up, the tested form may be a part, one chain of several): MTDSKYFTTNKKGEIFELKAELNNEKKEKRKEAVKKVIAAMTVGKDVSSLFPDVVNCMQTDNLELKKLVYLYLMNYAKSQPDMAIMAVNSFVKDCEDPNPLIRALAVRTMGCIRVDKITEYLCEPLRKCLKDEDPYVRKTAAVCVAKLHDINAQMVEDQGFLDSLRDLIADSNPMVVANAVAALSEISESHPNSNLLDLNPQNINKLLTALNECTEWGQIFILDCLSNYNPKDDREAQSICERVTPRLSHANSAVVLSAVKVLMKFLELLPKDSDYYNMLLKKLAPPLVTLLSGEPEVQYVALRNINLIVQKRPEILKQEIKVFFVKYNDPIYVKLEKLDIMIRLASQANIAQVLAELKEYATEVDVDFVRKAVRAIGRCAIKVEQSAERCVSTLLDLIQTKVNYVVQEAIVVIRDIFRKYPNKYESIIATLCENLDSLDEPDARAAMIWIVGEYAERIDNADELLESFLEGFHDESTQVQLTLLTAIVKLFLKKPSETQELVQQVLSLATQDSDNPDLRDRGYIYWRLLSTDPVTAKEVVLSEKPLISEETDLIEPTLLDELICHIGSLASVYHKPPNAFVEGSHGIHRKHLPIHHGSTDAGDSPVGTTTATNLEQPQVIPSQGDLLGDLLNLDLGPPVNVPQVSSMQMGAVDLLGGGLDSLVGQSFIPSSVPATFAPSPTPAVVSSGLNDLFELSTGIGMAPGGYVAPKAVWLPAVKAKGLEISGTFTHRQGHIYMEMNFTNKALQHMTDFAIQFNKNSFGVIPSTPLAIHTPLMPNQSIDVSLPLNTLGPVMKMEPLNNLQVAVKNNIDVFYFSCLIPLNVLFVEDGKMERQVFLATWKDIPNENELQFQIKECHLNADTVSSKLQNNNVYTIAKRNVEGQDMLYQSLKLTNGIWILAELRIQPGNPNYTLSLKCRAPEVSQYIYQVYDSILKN
# Sequence of Beta-2 adrenergic receptor (Homo sapiens) (P07550 whole entry, looked up): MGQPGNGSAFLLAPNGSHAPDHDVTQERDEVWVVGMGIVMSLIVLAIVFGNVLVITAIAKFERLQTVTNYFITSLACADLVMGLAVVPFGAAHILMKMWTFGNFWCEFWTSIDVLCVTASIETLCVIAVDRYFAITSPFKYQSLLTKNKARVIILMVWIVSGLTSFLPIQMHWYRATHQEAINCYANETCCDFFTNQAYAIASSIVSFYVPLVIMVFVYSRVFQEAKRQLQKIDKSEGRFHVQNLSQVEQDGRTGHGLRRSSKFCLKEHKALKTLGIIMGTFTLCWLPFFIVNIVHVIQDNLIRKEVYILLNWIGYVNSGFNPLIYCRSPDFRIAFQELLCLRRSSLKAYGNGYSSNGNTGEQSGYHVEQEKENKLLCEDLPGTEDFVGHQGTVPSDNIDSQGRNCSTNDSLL
# Sequence of Beta-adrenergic receptor kinase 1 (Homo sapiens) (P25098 whole entry, looked up): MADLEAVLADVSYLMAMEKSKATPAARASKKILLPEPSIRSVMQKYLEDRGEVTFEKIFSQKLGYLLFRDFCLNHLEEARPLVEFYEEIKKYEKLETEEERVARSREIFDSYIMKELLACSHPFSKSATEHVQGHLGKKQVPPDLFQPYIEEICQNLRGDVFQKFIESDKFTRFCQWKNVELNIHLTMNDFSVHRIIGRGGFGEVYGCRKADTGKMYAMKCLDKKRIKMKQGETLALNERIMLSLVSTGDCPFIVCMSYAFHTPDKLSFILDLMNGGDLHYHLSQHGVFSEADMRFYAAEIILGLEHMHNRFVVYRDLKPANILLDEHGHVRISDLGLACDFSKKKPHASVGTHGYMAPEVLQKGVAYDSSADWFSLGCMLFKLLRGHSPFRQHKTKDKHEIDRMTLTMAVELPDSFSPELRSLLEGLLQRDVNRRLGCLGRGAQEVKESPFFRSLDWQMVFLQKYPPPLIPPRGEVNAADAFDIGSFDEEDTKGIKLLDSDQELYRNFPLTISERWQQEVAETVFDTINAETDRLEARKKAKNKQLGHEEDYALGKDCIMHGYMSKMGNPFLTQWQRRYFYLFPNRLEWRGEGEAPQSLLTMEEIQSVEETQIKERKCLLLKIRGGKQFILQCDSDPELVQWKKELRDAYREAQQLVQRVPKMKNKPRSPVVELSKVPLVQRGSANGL
smiles,measurement,setting,value
COc1ccc(OC)c(-c2c3cc(O)c(=O)cc-3oc3cc(O)c(O)cc23)c1,"GTP binding signal, raw median fluorescence (lower = inhibition) (MCF (arbitrary fluorescence units))",[1],137
CCOc1ccc(NC(=O)CSc2nc3ccccc3c(=O)n2Cc2cccs2)cc1,RGS4–Galpha-o binding response,[2],84.3% (active)
O=C(O)/C=C/c1cn(Cc2ccccc2)nc1-c1cccs1,outcome,[3],inactive
O=C(Nc1cccc(-c2nc3ccccc3[nH]2)c1)c1ccc(C(=O)Nc2cccc(-c3nc4ccccc4[nH]3)c2)cc1,RGS4–Galpha-o binding response,[2],132% (active)
COc1ccc(-c2nn(-c3ccccc3)cc2C(=O)Nc2nccs2)cc1OC,RGS4–Galpha-o binding response,[2],90.3% (active)
CN(CC(=O)NC1CCCCC1)S(=O)(=O)c1cccc2cccnc12,RGS4–Galpha-o binding response,[2],110% (active)
O=c1[nH]c2ccccc2s1,RGS4–Galpha-o binding response,[2],88.6% (active)
CCn1c(CSCc2c(Cl)cccc2Cl)n[nH]c1=S,RGS4–Galpha-o binding response,[2],55.9% (active)
CC(=O)N1CC[n+]2c(-c3ccc([N+](=O)[O-])cc3)csc21,RGS4–Galpha-o binding response,[2],57% (active)
CCCC(=O)N=c1sc2cccc(F)c2n1C,RGS4–Galpha-o binding response,[2],58.4% (active)
O=C(Nc1cccc(F)c1)c1coc(=O)c(Br)c1,RGS4–Galpha-o binding response,[2],83.8% (active)
O=C(Nc1ccccc1)c1cc2ccccc2[nH]1,RGS4–Galpha-o binding response,[2],90.3% (active)
N#C/C(=C/c1ccc(N2CCCCC2)o1)C(=O)Nc1ccc2ccccc2c1,"GTP binding signal, raw median fluorescence (lower = inhibition) (MCF (arbitrary fluorescence units))",[1],469
O=C1CCC(=O)N(O)CCCCCNC(=O)CCC(=O)N(O)CCCCCNC(=O)CCC(=O)N(O)CCCCCN1,RGS4–Galpha-o binding response,[2],52.2% (active)
Cc1ccc(OCC(O)CN2CCN(CC(O)COc3ccc(C)cc3Cl)CC2)c(Cl)c1 (stereo unspecified),RGS4–Galpha-o binding response,[2],139% (active)
O=C(Nc1ccc(-n2ccnc2P(=O)(O)c2ccccc2)cc1)c1ccccc1Br,RGS4–Galpha-o binding response,[2],138% (active)
COc1ccc(C(=O)NNc2cc(C)nc(NNC(=O)c3ccc(OC)cc3)n2)cc1,RGS4–Galpha-o binding response,[2],79.6% (active)
Fc1cc(F)c2nc(Nc3nc4c(F)cccc4s3)sc2c1,RGS4–Galpha-o binding response,[2],110% (active)
CC(NC(=O)COC(=O)C1CCN(S(=O)(=O)c2ccccc2C(F)(F)F)CC1)c1ccccc1 (stereo unspecified),RGS4–Galpha-o binding response,[2],118% (active)
COc1ccc(CCC(=O)OCC(=O)Nc2ccc(C)c(S(=O)(=O)N(C)C)c2)cc1,RGS4–Galpha-o binding response,[2],84.4% (active)
CCC(=O)Nc1c(S(=O)(=O)c2ccccc2)c2nc3ccccc3nc2n1Cc1ccccc1,RGS4–Galpha-o binding response,[2],89.8% (active)
CCOC(=O)c1oc2c(CN3CCN(C)CC3)c(O)ccc2c(=O)c1-c1ccc(Br)cc1,RGS4–Galpha-o binding response,[2],132% (active)
O=C(CN1CCOCC1)Nc1ccccc1,RGS4–Galpha-o binding response,[2],115% (active)
Cc1ccccc1NC(=S)N(CCCN1CCOCC1)Cc1cccs1,RGS4–Galpha-o binding response,[2],105% (active)
CCC(=O)N1CCC(C(N)=O)(N2CCCCC2)CC1,RGS4–Galpha-o binding response,[2],133% (active)
same,GFP response vs DMSO,[4],99% (inactive)
same,GFP response vs DMSO,[5],102% (inactive)
same,GFP response vs DMSO,[6],99.8% (inactive)
same,GFP response vs DMSO,[7],104% (inactive)
same,percent response vs DMSO,[8],99.4% (inactive)
CN(C)CCNC(=O)/C(=C/c1cccc([N+](=O)[O-])c1)NC(=O)c1ccccc1,RGS4–Galpha-o binding response,[2],119% (active)
CCOC(=O)CSc1nc2c(c(=O)n(Cc3ccccc3Cl)c(=O)n2C)n1C,RGS4–Galpha-o binding response,[2],74.3% (active)
Oc1ccc(-c2onc3ccc(Cl)cc23)cc1,RGS4–Galpha-o binding response,[2],118% (active)
CCCn1c(C)cc(C(=O)COC(=O)c2c(C)nn(-c3ccccc3)c2C)c1C,RGS4–Galpha-o binding response,[2],76.2% (active)
CN(C)S(=O)(=O)Oc1ccccc1C(=O)Nc1ccccc1Cl,RGS4–Galpha-o binding response,[2],114% (active)
Cc1ccc(C)c(OCC(=O)N2CCN(C(=O)c3ccco3)CC2)c1,RGS4–Galpha-o binding response,[2],83.7% (active)
CCN(CC)S(=O)(=O)c1cccc(-c2n[nH]c(=S)n2/N=C/c2ccc(C(=O)OC)cc2)c1,RGS4–Galpha-o binding response,[2],108% (active)
Cc1ccccc1CS(=O)(=O)CC1(O)CCN(C(=O)c2cccc(C(F)(F)F)c2)CC1,RGS4–Galpha-o binding response,[2],110% (active)
COc1cc(C(=O)Nc2cc(C(F)(F)F)ccc2N2CCOCC2)ccc1O,RGS4–Galpha-o binding response,[2],79.2% (active)
C[C@H]1C[C@@H]2[C@H]([C@@H](O)C[C@@]3(C)[C@H]2CC[C@]3(O)C(=O)CO)[C@@]2(C)C=CC(=O)C=C12,"GFP response, % of DMSO",[9],96% (inactive)
same,inhibition,[10],10.3% (inactive)
same,superoxide response (% of plate),[11],88.9% (inactive)
same,aptamer binding inhibition,[12],7% (inactive)
same,response,[13],1.51% (inactive)
same,inhibition,[14],2.63% (inactive)
same,response,[15],0.24% (inactive)
same,binding (% of control),[16],99.2% (inactive)
same,efflux inhibition (fraction of control),[17],-0.38 (inactive)
same,inhibition,[18],13% (inactive)
same,differentiation response,[19],0% (inactive)
CC(C)CC(=O)Nc1ccc2oc(-c3ccncc3)nc2c1,"GFP response, % of DMSO",[9],95.9% (inactive)
same,inhibition,[10],10.3% (inactive)
same,superoxide response (% of plate),[11],102% (inactive)
same,aptamer binding inhibition,[12],5% (inactive)
same,response,[13],-11.1% (inactive)
same,inhibition,[14],-5.82% (inactive)
same,response,[15],-0.11% (inactive)
same,binding (% of control),[16],105% (inactive)
same,efflux inhibition (fraction of control),[17],-0.02 (inactive)
same,inhibition,[18],11% (inactive)
same,differentiation response,[19],-2.46% (inactive)
